# Only some compounds are listed: those with a hit (about 3.6% of all), similar ones and a draw of the others.
# BJeLR lethal: BJeLR cell viability loss; BJeLR (HRASV12) viability, CellTiter-Glo ATP luminescence, 48 h; inhibition, % (concentration not given with the values); 300,000 tested, 0.17% active; AID 1554; in the data active means inhibition above about 50%; inconclusive means no clear call, values can overlap the other calls
# BoNT F protease: inhibitors of Botulinum neurotoxin F light chain protease; Multiplex microsphere protease cleavage assay, flow cytometry; inhibition, % at 10 µM; 360,000 tested, 0.22% active; in the data active means inhibition above about 35%, passing the limit was not always enough; inconclusive means no clear call, values can overlap the other calls
# BoNT-A LC inh2: inhibitors of Botulinum neurotoxin A light chain protease. multiplex microsphere protease substrate cleavage, flow cytometry. inhibition, % at 10 µM. 360,000 tested, 0.17% active
# Anthrax LF prot: inhibitors of Bacillus anthracis lethal factor protease | multiplex microsphere protease cleavage assay, LF | inhibition, % at 10 µM | 360,000 tested, 0.12% active | AID 588501
# Target sequence (P15917 whole entry, looked up): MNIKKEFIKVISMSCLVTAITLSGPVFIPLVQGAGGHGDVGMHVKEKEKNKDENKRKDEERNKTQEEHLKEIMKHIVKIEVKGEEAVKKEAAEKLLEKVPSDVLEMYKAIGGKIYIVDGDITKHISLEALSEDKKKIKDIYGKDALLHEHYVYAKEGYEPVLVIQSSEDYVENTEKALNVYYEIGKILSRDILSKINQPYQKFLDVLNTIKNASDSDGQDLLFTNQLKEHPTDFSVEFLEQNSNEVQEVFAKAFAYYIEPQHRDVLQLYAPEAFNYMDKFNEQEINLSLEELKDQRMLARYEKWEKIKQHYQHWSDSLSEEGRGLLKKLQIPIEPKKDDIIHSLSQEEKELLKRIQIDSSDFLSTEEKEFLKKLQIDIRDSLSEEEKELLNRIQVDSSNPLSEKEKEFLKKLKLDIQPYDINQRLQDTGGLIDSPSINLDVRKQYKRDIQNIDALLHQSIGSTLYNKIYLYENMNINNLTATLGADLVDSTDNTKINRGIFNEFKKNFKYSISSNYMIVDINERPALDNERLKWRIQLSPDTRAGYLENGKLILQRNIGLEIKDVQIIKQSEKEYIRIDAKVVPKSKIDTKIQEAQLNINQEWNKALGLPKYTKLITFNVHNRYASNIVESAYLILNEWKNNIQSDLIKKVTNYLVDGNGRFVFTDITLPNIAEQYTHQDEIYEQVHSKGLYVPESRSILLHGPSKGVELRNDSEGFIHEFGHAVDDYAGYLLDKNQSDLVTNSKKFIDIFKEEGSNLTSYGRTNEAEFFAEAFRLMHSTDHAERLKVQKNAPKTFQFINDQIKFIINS
# 3CLpro inhibitor: SARS-CoV 3CLpro protease inhibition | P0C6X7 | recombinant SARS-CoV 3CLpro, quenched FRET peptide cleavage | inhibition, % at 6 µM | 290,000 tested, 0.14% active; in the data active means inhibition above about 12%
# Bead autofluor: flagged as autofluorescent in microsphere protease counterscreen. fluorescence intensity (no concentration beside the values). 360,000 tested, 3.1% active. AID 624483. compound autofluorescence counterscreen, microsphere flow cytometry; active compounds read high; in the data active means fluorescence intensity above about 16000; inconclusive means no clear call, values can overlap the other calls
# A number is an active result; i = inactive; ? = inconclusive; nt = no result shown. Unless noted, no stated cut-off is given here; in the data, active means inhibition above about 30%; inconclusive means no clear call, values can overlap the other calls; inactive means below that.
SMILES,BJeLR lethal,BoNT F protease,BoNT-A LC inh2,Anthrax LF prot,3CLpro inhibitor,Bead autofluor
CCOC(=O)C1CCCN(S(=O)(=O)c2ccccc2)C1 (stereo not given),i,i,i,i,i,22239
COc1cc2c(cc1OC)CN(C1CCCN(Cc3cc(Cl)ccc3O)C1)CC2 (stereo not given),i,?,i,i,i,i
COc1ccc(S(=O)(=O)NCc2ccccn2)cc1OC,i,?,i,i,i,i
CCOC(=O)c1ccc(NC(=O)C2CCCN(S(=O)(=O)c3ccc(F)cc3)C2)cc1 (stereo not given),i,i,i,i,i,24696
CN(C(=O)CCN1C(=O)S/C(=C\c2ccccc2)C1=O)C1CCS(=O)(=O)C1 (stereo not given),i,i,i,i,i,i
COc1cccc(CN2CCN(c3cccc(C(F)(F)F)c3)CC2)c1OC,i,i,i,i,i,16287
CCOC(=O)c1cccc(NC(=O)CSc2nncn2-c2ccccn2)c1,i,i,i,i,i,i
CCN(CC)CC(O)c1ccc2ccc3ccc(O)cc3c2c1 (stereo not given),nt,i,i,i,nt,i
CCC(C)NC(=O)CSc1nc2c(sc(=S)n2Cc2ccco2)c(=O)n1-c1ccccc1 (stereo not given),i,i,i,i,i,i
C=CC[C@@H](CC(=O)OC(C)(C)C)C(=O)OC[C@H]1CCCN1C(=O)[C@@H](CC=C)CC(=O)NCCO,nt,i,i,i,nt,i
COc1cc2c(cc1OC)N1C(=O)CC(OCC(=O)O)C3C4CC5(CCN5C(=O)C4=O)C2C31 (stereo not given),i,i,i,i,i,i
Cc1ccc(NC(=O)N2CCN(c3ccccn3)CC2)cc1,i,i,i,i,i,22825
COc1cc(NC(=O)c2ccco2)c(OC)cc1NC(=O)CSc1nnc(-c2cccs2)n1C,i,i,i,i,i,22652
COc1ccc(-c2cc(-c3cc(F)ccc3O)[nH]n2)cc1OC,i,i,?,i,i,22604
Cc1ccc(CN(CC(=O)NCCc2ccccc2)C(=O)CCCC(=O)Nc2cc(C)on2)cc1,i,i,i,i,i,17240
COc1ccccc1-c1nnc(SC2CCc3ccccc3NC2=O)s1 (stereo not given),i,i,?,i,i,20615
O=c1c2cc(N3CCOCC3)ccc2[nH]c(=S)n1CCCN1CCCCCC1,i,i,?,i,i,21083
O=S(=O)(c1cccc(-c2nnc(-c3ccc(Br)cc3)o2)c1)N1CCCCCC1,i,i,i,i,i,20866
Cc1ccc2nc(-c3ccc(O)cc3)oc2c1,i,i,i,i,i,i
COC(=O)c1ccc(C(=O)OC)c(NC(=O)CN2CCCCC2)c1,i,i,i,i,i,i
O=C1CSc2ccccc2N1Cc1ccc(F)cc1,i,i,i,i,i,21142
COc1ccc(C(=O)Nc2cc(OC)c(Cl)cc2OC)cc1,i,i,i,i,i,i
S=C(NCc1ccccn1)Nc1cccc(Cl)c1,i,i,i,i,i,i
O=C(NCc1ccc2c(c1)OCO2)c1nn(-c2ccccc2)c(=O)c2ccccc12,i,i,?,i,i,21677
Cn1nc(C(C)(C)C)cc1C(=O)Nc1nc2c(s1)C(=O)CC(C)(C)C2,i,i,i,i,i,22625
SMILES,BJeLR lethal,BoNT F protease,BoNT-A LC inh2,Anthrax LF prot,3CLpro inhibitor,Bead autofluor
COCCn1c(N)c(C(=O)OCc2ccccc2)c2nc3ccccc3nc21,i,i,i,i,i,20725
Nc1ccccc1-c1nnn(CC(=O)Nc2ccc3c(c2)OCCO3)n1,i,i,i,i,i,i
COc1ccccc1OCC(=O)N(Cc1nc(-c2ccccc2)no1)C(C)C,i,i,i,i,i,i
O=C(N/N=C/c1ccc(Cl)cc1Cl)c1cccc(F)c1,i,i,i,i,i,22364
CC[n+]1c(C)n(-c2ccccc2)c2ccc(C(=O)OC)cc21,i,i,i,i,i,i
COn1c(SC(C)C)nc2ccccc2c1=O,i,i,i,i,i,i
CN(C)S(=O)(=O)Oc1cc(Cl)ccc1C(=O)Nc1ccc(F)cc1F,i,i,i,i,i,i
O=C(Nc1cccc(S(=O)(=O)N2CCCC2)c1)c1cccc(S(=O)(=O)N2CCOCC2)c1,nt,i,i,i,nt,i
O=C(CSc1nnc(-c2cccnc2)n1Cc1ccco1)Nc1nc(-c2ccc(F)cc2)cs1,i,i,i,i,i,20486
CCOc1ncccc1C(=O)OCc1ccc(C(=O)OC)cc1,i,i,i,i,i,i
CC(=O)c1ncnn1CC(=O)c1ccc(Cl)cc1Cl,i,i,i,i,i,22669
CCCCCCOC(=O)C(C#N)c1nc2ccccc2nc1N1CCN(C)CC1 (stereo not given),i,i,i,i,i,i
COCC(=O)Nc1ncc(S(=O)(=O)c2ccc([N+](=O)[O-])cc2)s1,i,i,i,i,i,i
COc1ccc2ccccc2c1CN1CCCC(CO)C1 (stereo not given),i,i,?,i,i,22577
